Assay results as given in PubChem BioAssay AID1159580 (chemical genetic matrix, 2015).
“And” between values parts separate entries of the source, which are not always exact repeats. Equal entries are not always repeated. Out of some 5,500 compounds screened, about 2,000 (36%) were called active. Not shown: some 18% with an inconclusive outcome. Cut-off read from the data, not from the text of the source: active = normalized growth mostly below about 0.91 (no sharp cut-off); inconclusive = no clear call, values can overlap the other calls; inactive = mostly above about 0.92. The list shows a part of the results.

Assay: chemical genetic growth profiling, strain panel (AID 1159580);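 note: tested at 20 µM; growth read once vehicle control cultures reached saturation at 30 °C; 1 = growth at the plate median or of vehicle wells; lower values mean less growth of the strain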
Settings: S. cerevisiae deletion strains, growth OD

Measured: normalized growth

O=C(O)CC[N+](=O)[O-]
inactive: locus YAL013W, strain DEP1, hits give low values 0.991 and 0.999 | locus YAL021C, strain ccr4, hits give low values 0.987 | locus YAL026C, strain drs2, hits give low values 1.01 | locus YAL030W, strain snc1, hits give low values 1 | locus YAL040C, strain CLN3, hits give low values 0.99 | locus YBL061C, strain skt5, hits give low values 1.01 | locus YBR009C, strain hhf1, hits give low values 1.01 | locus YBR021W, strain FUR4, hits give low values 1.12 | locus YBR023C, strain chs3, hits give low values 1.01 | locus YBR171W, strain sec66, hits give low values 1.01 | locus YBR229C, strain ROT2, hits give low values 1.01 | locus YBR231C, strain swc5, hits give low values 1.02 | locus YBR279W, strain paf1, hits give low values 0.999 | locus YCL011C, strain gbp2, hits give low values 1.02 | locus YCL016C, strain dcc1, hits give low values 1 | locus YCL029C, strain bik1, hits give low values 0.985 | locus YCL061C, strain MRC1 (second series), hits give low values 1 | locus YCL061C, strain MRC1, hits give low values 1 | locus YCL069W, strain vba3, hits give low values 0.996 | locus YCR088W, strain abp1, hits give low values 1 | locus YDL005C, strain med2, hits give low values 1 | locus YDL035C, strain GPR1, hits give low values 0.976 | locus YDL040C, strain nat1, hits give low values 0.988 | locus YDL074C, strain BRE1, hits give low values 0.999 | locus YDL101C, strain DUN1, hits give low values 0.998 | locus YDL134C, strain PPH21, hits give low values 0.997 | locus YDL185W, strain tfp1, hits give low values 0.962 | locus YDL192W, strain arf1, hits give low values 0.974 | locus YDR001C, strain nth1, hits give low values 0.993 | locus YDR069C, strain doa4, hits give low values 1.02 | locus YDR101C, strain arx1, hits give low values 0.986 | locus YDR137W, strain rgp1, hits give low values 0.999 | locus YDR150W, strain NUM1, hits give low values 0.972 and 1 | locus YDR159W, strain sac3, hits give low values 1.02 | locus YDR162C, strain NBP2, hits give low values 1.01 | locus YDR195W, strain ref2 0.977 | locus YDR297W, strain sur2, hits give low values 1.02 | locus YDR318W, strain mcm21, hits give low values 0.984 | locus YDR334W, strain swr1, hits give low values 1.01 | locus YDR335W, strain msn5, hits give low values 1 | locus YDR363W, strain ESC2, hits give low values 1.01 | locus YDR388W, hits give low values 0.993 | locus YDR392W, strain spt3, hits give low values 1.02 | locus YDR502C, strain sam2, hits give low values 0.988 | locus YEL003W, strain gim4, hits give low values 1.02 | locus YEL037C, strain rad23, hits give low values 1 | locus YEL061C, strain CIN8 (second series), hits give low values 1 | locus YEL061C, strain CIN8, hits give low values 0.994 | locus YER002W, strain NOP16, hits give low values 1.01 | locus YER015W, strain faa2, hits give low values 1 | locus YER016W, strain bim1, hits give low values 1.01 | locus YER110C, hits give low values 0.963 | locus YER111C, strain swi4, hits give low values 1.01 | locus YER155C, strain BEM2 (second series), hits give low values 1.03 | locus YER155C, strain BEM2, hits give low values 0.99 | locus YER167W, strain BCK2, hits give low values 0.988 | locus YFR010W, strain ubp6, hits give low values 1.01 | locus YGL078C, strain dbp3, hits give low values 0.979 | locus YGL086W, strain mad1, hits give low values 0.982 | locus YGL167C, strain pmr1, hits give low values 1.01 | locus YGL173C, strain kem1, hits give low values 1.02 | locus YGL227W, strain vid30, hits give low values 1 | locus YGL240W, strain doc1, hits give low values 1.04 | locus YGL248W, strain PDE1, hits give low values 1 | locus YGL253W, strain hxk2, hits give low values 1.01 | locus YGR078C, strain PAC10, hits give low values 0.986 | locus YGR135W, strain pre9, hits give low values 0.997 | locus YGR229C, strain SMI1, hits give low values 0.992 and 1 | locus YGR252W, strain gcn5, hits give low values 0.977 | locus YHR013C, strain ard1, hits give low values 0.997 | locus YHR027C, strain rpn1, hits give low values 0.997 | locus YHR030C, strain SLT2, hits give low values 0.983 and 0.976 | locus YHR079C, strain IRE1 (second series), hits give low values 0.996 | locus YHR079C, strain IRE1, hits give low values 0.976 | locus YHR094C, strain hxt1, hits give low values 0.978 | locus YHR129C, strain ARP1, hits give low values 0.986 | locus YHR142W, strain chs7, hits give low values 1.02 | locus YHR200W, strain rpn10, hits give low values 0.973 | locus YIL066C, strain RNR3, hits give low values 0.981 | locus YIL073C, strain SPO22, hits give low values 0.934 | locus YIL125W, strain kgd1, hits give low values 0.984 | locus YIR030C, strain dcg1, hits give low values 0.986 | locus YJL092W, strain hpr5, hits give low values 1 | locus YJL095W, strain BCK1 (second series), hits give low values 1.01 | locus YJL095W, strain BCK1, hits give low values 1 and 1.01 | locus YJL115W, strain asf1, hits give low values 0.997 | locus YJL129C, strain trk1, hits give low values 1.01 | locus YJL134W, strain LCB3, hits give low values 0.991 | locus YJL154C, strain vps35, hits give low values 0.996 | locus YJL164C, strain tpk1, hits give low values 0.993 | locus YJL166W, strain qcr8, hits give low values 1.02 | locus YJL168C, strain set2, hits give low values 0.99 | locus YJL187C, strain SWE1 (second series), hits give low values 0.982 | locus YJL187C, strain SWE1, hits give low values 1.01 | locus YJR043C, strain POL32, hits give low values 0.98 | locus YJR066W, strain TOR1, hits give low values 0.935
